Assay results taken from ChEMBL document CHEMBL2218924, “A broad activity screen in support of a chemogenomic map for kinase signalling research and drug discovery” (Biochem J, 2013).

What was measured:
[1] = biological target: Vascular endothelial growth factor receptor 3 (Homo sapiens) (UniProt P35916); conditions: at 10 µM
[2] = biological target: Macrophage colony-stimulating factor 1 receptor (Homo sapiens) (UniProt P07333); conditions: at 1 µM
[3] = biological target: Macrophage colony-stimulating factor 1 receptor (Homo sapiens) (UniProt P07333); conditions: at 10 µM
[4] = biological target: Tyrosine-protein kinase Fyn (Homo sapiens) (UniProt P06241); conditions: at 1 µM
[5] = biological target: Tyrosine-protein kinase Fyn (Homo sapiens) (UniProt P06241); conditions: at 10 µM
[6] = biological target: T1, Mitogen-activated protein kinase kinase kinase kinase 2 (Homo sapiens) (UniProt Q12851); conditions: at 1 µM
T1 sequence (whole entry): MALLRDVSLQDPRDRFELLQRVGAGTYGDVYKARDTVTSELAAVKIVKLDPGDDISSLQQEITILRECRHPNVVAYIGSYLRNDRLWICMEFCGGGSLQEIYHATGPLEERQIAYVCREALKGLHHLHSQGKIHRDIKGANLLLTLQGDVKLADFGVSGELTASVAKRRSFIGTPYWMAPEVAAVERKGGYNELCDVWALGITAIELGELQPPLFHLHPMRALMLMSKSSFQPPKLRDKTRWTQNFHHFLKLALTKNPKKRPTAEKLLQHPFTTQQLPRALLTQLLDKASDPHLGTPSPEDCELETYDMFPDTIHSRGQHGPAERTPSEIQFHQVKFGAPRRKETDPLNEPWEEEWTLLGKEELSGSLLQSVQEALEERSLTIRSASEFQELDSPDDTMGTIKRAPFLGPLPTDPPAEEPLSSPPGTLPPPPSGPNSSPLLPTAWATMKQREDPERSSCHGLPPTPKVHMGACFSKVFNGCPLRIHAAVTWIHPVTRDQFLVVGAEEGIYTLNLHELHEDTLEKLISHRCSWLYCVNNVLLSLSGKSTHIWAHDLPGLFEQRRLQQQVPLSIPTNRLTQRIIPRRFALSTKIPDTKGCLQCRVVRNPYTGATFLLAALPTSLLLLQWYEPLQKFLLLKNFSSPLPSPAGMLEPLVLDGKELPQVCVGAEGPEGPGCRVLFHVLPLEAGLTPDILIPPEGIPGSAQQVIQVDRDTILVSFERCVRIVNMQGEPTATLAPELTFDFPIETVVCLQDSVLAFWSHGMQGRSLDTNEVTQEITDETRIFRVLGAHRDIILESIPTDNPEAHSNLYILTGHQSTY

[7] = biological target: T1, Mitogen-activated protein kinase kinase kinase kinase 2 (Homo sapiens); conditions: at 10 µM
[8] = biological target: G protein-coupled receptor kinase 5 (Homo sapiens) (UniProt P34947); conditions: at 1 µM
[9] = biological target: G protein-coupled receptor kinase 5 (Homo sapiens) (UniProt P34947); conditions: at 10 µM
[10] = biological target: G protein-coupled receptor kinase 6 (Homo sapiens) (UniProt P43250); conditions: at 1 µM
Chain of G protein-coupled receptor kinase 6 (Homo sapiens) (P43250 whole entry, looked up): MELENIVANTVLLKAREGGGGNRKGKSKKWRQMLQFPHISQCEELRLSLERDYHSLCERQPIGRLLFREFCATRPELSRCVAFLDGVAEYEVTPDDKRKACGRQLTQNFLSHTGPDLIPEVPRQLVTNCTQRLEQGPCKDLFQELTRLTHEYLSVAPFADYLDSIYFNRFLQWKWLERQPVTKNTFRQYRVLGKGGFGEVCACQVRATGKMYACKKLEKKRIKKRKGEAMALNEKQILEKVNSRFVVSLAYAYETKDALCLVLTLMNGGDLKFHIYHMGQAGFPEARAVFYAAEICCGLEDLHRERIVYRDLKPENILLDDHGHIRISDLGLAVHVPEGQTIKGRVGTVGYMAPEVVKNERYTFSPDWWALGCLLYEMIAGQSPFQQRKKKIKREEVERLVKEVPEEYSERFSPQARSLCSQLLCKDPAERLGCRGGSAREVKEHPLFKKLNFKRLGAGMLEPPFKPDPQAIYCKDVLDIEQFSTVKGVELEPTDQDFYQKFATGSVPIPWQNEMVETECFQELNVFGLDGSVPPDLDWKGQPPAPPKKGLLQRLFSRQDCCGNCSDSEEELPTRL

Chain of Macrophage colony-stimulating factor 1 receptor (Homo sapiens) (P07333 whole entry): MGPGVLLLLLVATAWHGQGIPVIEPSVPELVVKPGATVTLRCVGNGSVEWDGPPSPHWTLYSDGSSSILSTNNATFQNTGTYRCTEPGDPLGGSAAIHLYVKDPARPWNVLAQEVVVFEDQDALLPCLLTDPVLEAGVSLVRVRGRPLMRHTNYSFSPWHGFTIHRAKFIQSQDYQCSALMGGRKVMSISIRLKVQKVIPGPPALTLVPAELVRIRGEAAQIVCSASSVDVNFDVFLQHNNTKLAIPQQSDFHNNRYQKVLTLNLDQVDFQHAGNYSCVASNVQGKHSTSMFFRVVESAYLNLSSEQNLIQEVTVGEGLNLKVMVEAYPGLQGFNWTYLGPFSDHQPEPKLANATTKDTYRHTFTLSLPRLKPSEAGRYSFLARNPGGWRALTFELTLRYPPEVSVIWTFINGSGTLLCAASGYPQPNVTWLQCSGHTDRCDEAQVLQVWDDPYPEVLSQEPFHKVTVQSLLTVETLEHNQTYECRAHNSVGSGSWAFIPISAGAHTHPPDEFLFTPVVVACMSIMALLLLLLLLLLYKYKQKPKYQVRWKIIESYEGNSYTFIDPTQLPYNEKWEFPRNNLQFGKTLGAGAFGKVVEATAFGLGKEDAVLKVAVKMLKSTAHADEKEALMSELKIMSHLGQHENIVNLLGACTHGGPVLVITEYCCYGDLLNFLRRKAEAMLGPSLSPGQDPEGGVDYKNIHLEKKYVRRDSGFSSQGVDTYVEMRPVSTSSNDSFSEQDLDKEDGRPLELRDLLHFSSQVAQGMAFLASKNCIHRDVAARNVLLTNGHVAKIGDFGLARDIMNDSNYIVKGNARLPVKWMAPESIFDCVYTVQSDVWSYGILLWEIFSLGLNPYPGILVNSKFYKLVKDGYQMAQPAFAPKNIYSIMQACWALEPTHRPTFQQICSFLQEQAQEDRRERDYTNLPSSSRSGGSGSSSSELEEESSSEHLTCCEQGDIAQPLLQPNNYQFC
Chain of Tyrosine-protein kinase Fyn (Homo sapiens) (P06241 2-537 limits assumed): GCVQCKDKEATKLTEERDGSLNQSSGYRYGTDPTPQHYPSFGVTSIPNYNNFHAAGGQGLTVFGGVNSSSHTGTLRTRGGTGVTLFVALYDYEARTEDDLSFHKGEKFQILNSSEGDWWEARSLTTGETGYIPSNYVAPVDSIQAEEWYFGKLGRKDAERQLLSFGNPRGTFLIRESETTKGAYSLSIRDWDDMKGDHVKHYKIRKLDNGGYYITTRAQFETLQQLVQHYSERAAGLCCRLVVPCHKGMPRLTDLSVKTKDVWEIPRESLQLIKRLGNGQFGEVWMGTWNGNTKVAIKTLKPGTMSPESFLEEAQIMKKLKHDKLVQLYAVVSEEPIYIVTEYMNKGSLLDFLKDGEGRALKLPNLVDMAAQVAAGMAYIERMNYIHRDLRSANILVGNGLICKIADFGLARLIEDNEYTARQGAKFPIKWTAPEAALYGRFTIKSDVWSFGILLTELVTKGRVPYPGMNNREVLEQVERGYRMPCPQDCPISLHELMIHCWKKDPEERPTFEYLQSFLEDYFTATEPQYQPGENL
Chain of G protein-coupled receptor kinase 5 (Homo sapiens) (P34947 whole entry, looked up): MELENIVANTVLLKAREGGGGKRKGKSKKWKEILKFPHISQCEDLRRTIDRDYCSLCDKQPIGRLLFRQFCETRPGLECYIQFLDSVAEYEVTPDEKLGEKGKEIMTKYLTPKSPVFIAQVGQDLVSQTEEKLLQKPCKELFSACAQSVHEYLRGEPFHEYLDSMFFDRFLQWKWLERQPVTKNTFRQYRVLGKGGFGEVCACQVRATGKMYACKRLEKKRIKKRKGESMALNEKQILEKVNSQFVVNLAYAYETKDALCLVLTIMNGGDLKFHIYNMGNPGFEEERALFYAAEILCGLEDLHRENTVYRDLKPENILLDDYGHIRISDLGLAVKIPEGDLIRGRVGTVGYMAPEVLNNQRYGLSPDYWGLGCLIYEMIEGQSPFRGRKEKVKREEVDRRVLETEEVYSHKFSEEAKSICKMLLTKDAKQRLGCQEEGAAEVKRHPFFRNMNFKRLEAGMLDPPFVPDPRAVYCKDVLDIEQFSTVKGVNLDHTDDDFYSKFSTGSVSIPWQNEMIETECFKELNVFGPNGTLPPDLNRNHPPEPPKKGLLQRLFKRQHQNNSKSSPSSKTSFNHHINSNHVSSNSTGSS
Chain of Vascular endothelial growth factor receptor 3 (Homo sapiens) (P35916 whole entry): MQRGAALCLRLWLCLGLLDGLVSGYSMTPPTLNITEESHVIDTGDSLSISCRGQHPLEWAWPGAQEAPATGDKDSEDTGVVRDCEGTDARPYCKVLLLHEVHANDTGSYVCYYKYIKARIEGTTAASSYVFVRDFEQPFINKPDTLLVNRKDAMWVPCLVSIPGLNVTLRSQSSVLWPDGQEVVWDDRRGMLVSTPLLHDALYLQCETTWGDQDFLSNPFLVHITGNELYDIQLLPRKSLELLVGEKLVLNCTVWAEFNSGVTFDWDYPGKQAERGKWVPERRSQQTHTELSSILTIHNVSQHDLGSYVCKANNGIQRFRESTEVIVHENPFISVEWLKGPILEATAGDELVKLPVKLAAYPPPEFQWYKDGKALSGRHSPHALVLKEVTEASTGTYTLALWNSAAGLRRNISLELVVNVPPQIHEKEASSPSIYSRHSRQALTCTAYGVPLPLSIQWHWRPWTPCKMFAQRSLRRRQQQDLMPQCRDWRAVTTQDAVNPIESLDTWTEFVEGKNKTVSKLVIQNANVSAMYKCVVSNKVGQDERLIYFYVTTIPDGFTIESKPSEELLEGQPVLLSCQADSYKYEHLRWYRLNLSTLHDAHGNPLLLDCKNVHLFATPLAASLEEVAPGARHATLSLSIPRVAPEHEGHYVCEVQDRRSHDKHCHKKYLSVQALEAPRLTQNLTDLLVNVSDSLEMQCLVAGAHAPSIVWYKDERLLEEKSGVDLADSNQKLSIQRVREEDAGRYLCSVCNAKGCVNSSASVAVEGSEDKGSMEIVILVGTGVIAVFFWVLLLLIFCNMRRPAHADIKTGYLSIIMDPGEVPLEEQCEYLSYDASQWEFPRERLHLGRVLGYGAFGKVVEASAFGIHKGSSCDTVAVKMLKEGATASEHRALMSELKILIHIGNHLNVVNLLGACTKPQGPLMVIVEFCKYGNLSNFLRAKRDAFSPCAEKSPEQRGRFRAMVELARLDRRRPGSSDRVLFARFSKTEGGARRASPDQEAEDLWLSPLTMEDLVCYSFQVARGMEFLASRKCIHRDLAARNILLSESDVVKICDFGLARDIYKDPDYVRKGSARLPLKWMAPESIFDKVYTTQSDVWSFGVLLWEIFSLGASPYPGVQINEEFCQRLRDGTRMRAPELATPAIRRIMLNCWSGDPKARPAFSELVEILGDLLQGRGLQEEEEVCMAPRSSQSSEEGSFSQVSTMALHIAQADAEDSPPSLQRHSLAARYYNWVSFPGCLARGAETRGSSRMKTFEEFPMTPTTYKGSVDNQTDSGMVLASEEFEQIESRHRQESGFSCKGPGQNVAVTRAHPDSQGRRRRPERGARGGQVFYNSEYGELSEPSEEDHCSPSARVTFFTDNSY

COc1cc2ncnc(Nc3ccc(OCc4ccccc4)cc3)c2cc1OC
residual activity [1]: 2%
residual activity [2]: 20%
residual activity [3]: 11%
residual activity [4]: 79%
residual activity [5]: 64%
residual activity [6]: 101%
residual activity [7]: 85%
residual activity [8]: 101%
residual activity [9]: 97%
residual activity [10]: 98%

CCc1nc(-c2ccc(OC)cc2)[nH]c1-c1ccncc1
residual activity [1]: 77%
residual activity [2]: 78%
residual activity [3]: 71%
residual activity [4]: 75%
residual activity [5]: 72%

O=C1c2ccccc2-c2nc3nnnn3nc21
residual activity [1]: 70%
residual activity [8]: 107%
residual activity [9]: 77%

C[S+]([O-])c1ccc(-c2nc(-c3ccc(F)cc3)c(-c3ccncc3)[nH]2)cc1 (stereo not given)
residual activity [1]: 42%
residual activity [2]: 109%
residual activity [3]: 52%
residual activity [4]: 76%
residual activity [5]: 35%
residual activity [6]: 104%
residual activity [7]: 100%
residual activity [8]: 109%
residual activity [9]: 104%
residual activity [10]: 107%

CC(C)[C@H](CO)Nc1nc(Nc2cccc(Cl)c2)c2ncn(C(C)C)c2n1
residual activity [1]: 3%
residual activity [2]: 70%
residual activity [3]: 34%
residual activity [4]: 4%
residual activity [5]: -1%
residual activity [6]: 75%
residual activity [7]: 23%
residual activity [8]: 97%
residual activity [9]: 82%

COc1cc2nccc(Oc3ccc(NC(=O)Nc4cc(C)on4)c(Cl)c3)c2cc1OC
residual activity [8]: 105%

O=C1NC(=O)C(c2cn(CCCn3ccnc3)c3ccccc23)=C1Nc1ccccc1
residual activity [8]: 78%

CC(C)(C)n1nc(Cc2cccc3ccccc23)c2c(N)ncnc21
residual activity [8]: 108%

N/C(=N\[N+](=O)[O-])N/N=C\c1ccc(-c2cccc([N+](=O)[O-])c2)o1
residual activity [1]: 42%
residual activity [2]: 67%
residual activity [3]: 65%
residual activity [4]: 77%
residual activity [5]: 83%
residual activity [7]: 87%
residual activity [10]: 97%

Cn1c2ccccc2c2c3c(c4c5ccccc5n(CCC#N)c4c21)CNC3=O
residual activity [8]: 69%

CCCCc1c(-c2ccc(OC)cc2)[nH]c2nccnc12
residual activity [8]: 88%

O=C(Nc1nc2ccccc2n1CCN1CCOCC1)c1cccc([N+](=O)[O-])c1
residual activity [8]: 107%
